AmpC inh detg = inhibitors of E. coli AmpC beta-lactamase with detergent. P00811. AmpC hydrolysis of nitrocefin, absorbance 480 nm, 0.01% Triton. Potency, µM (highest dose often 114 µM), for inactives: at the top dose activity change, negative = inhibition, actives largely listed as inhibitors. 0.041% of 370,000 active;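 note: 0% = no-compound wells and -100% = no-enzyme wells; nearly all actives have a fitted effect of over 25% in size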
Target sequence (P00811 whole entry, looked up): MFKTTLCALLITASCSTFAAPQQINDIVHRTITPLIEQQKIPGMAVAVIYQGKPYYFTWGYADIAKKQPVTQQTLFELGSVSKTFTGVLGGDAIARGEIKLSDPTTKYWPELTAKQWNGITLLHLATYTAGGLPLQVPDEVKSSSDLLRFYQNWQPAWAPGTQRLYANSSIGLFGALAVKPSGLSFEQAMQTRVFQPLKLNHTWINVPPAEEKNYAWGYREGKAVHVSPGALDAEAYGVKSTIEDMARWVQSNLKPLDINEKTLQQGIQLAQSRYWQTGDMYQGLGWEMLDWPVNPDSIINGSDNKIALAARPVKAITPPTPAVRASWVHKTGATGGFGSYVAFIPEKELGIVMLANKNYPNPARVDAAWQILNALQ
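20 mM phosphate pH 7.0 + 0.01% (detergent screen) or 0.0001% Triton X-100; 5.3 nM AmpC reagent; cpd preinc 15 min RT; nitrocefin (800 uM stock) to start; A480 q20 s × 4 min; Activity was normalised to no-enzyme and no-compound control wells.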
NS1 inh = inhibitors of influenza NS1 protein function; AID 2326; Potency, µM (series often up to 46.1 µM), for inactives: top-dose activity, positive = more growth; 0.4% of 270,000 active; calls by dose curve; note: actives are rising curves; nearly all actives have a fitted effect of over 50% in size
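OD600 was taken as the measure of yeast growth restored by compound in an NS1-expressing S. cerevisiae strain. Cells had been washed out of glucose medium and diluted 1:100 into galactose -URA medium, pH 6.0.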
AmpC inh no detg = AmpC beta-lactamase inhibition without detergent | Potency, µM (series often up to 57.1 µM), inactives show at the top dose activity change, negative = inhibition, usual class: inhibitors | P00811 | 0.52% of 330,000 active | AmpC nitrocefin hydrolysis, absorbance 480 nm, 0.0001% Triton;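 note: plate controls were no compound for no effect and no enzyme for full effect; nearly all actives have a fitted effect of over 20% in size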
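AmpC (5.3 nM in the dispensed reagent) in 20 mM phosphate pH 7.0 with 0.01% (detergent screen) or 0.0001% Triton X-100 was preincubated with compounds for 15 min at room temperature. Nitrocefin was then added from an 800 uM solution, and hydrolysis was followed at 480 nm.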
AMA1 RON2 block = AMA1-RON2 (P. falciparum) interaction inhibition. 0.2% of 360,000 active. AlphaScreen AMA1-biotinylated RON2 peptide binding. Potency, µM (highest dose often 58.2 µM), for the others: top-dose activity change, negative = inhibition, most hits filed as inhibitors. AID 720542;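 note: 0% = vehicle wells and -100% = peptide control; nearly all actives have a fitted effect of over 45% in size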
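AMA1 (3D7) with his tag at 25 nM final met compounds first, then biotinylated RON2 peptide at 25 nM; detection used donor plus acceptor beads, 10 µg/mL apiece, read by AlphaScreen after 30 min at room temperature.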
* hit, by the source's call; [ ] = dose if it differs, or a comment. The list is not random: actives were taken first. Their share in the collection is about 0.86%. Unless noted, calls come from the whole dose curve; as a rule, active = well fitted curve in the direction sought with a large enough effect; inconclusive = small, poorly fitted or top-dose-only effect, or another doubt; inactive = no such curve, though single readings can be large; an effect the other way counts as inactive or inconclusive. Potency is the fitted concentration of half-maximal effect.

Screening CC(=O)ON=C1C=CC(=C(C#N)c2ccccc2)C=C1 returned AMA1 RON2 block 28µM*.
O=C(Cn1cc2c(n1)CCCCC2)N1CCc2ccccc2C1 was read as AmpC inh detg inconclusive, NS1 inh 8%, AmpC inh no detg 0.56µM* and AMA1 RON2 block 6%.
`O=[N+]([O-])c1cccc(NC(=S)N2CCN(S(=O)(=O)c3ccccc3)CC2)c1` gave AmpC inh detg 5%, NS1 inh -3%, AmpC inh no detg 22µM* and AMA1 RON2 block 7%.
Screening COc1ccc(NC(=O)CCS(=O)(=O)c2ccc3c(c2)CCCN3C(C)=O)cc1 returned AmpC inh detg 4%, NS1 inh -2%, AmpC inh no detg -11% and AMA1 RON2 block -10%.
For Cc1cccc(-c2nc(CN3CCCC(C(=O)NCc4ccc(Cl)cc4)C3)c(C)o2)c1 (stereo not given) the results were AmpC inh detg 20%.
For CCCOc1ccccc1NC(=O)c1ccc(N)cc1 the results were AmpC inh detg 2%, NS1 inh -16%, AmpC inh no detg -12% and AMA1 RON2 block -6%.
For Cc1ccc(C(=O)NNC(=O)CCCN2C(=O)/C(=C/c3ccccc3Cl)SC2=S)cc1 the results were AmpC inh detg 1%, NS1 inh -1%, AmpC inh no detg 32µM* and AMA1 RON2 block 59%.
CC1(C)S[C@@H]2[C@H](NC(=O)Cc3ccccc3)C(=O)N2[C@@H]1C(=O)O was read as NS1 inh -8%.
Screening O=C(NC(c1ccc(Cl)cc1)c1ccsc1)C1CCN(Cc2ccc(Oc3ccccc3)cc2)CC1 (stereo not given) returned AMA1 RON2 block -15%.
`CCN(CC)Cc1c(C(=O)N/N=C/c2ccccn2)nnn1-c1nonc1N` gave AmpC inh detg -8%, NS1 inh -1%, AmpC inh no detg -3% and AMA1 RON2 block 100%.
O=C1c2ccccc2C(Nc2ccc3c(c2)OCO3)N1Cc1ccc2c(c1)OCO2 (stereo not given) was read as AmpC inh detg 4%, NS1 inh -43%, AmpC inh no detg -26% and AMA1 RON2 block -21%.
Screening Cc1cccc(NC(=S)NC(=O)/C=C/c2ccco2)c1 returned AmpC inh detg 4%, NS1 inh 15%, AmpC inh no detg -41% and AMA1 RON2 block 14%.
For O=C1CC(c2ccc(F)cc2)Cc2nc(N3CCc4ccccc43)ncc21 (stereo not given) the results were AmpC inh detg -10%, NS1 inh 7.1µM* and AmpC inh no detg -15%.
`CN(C)CCCN1C(=O)CSC1c1ccccc1` (stereo not given) gave AmpC inh detg inconclusive, NS1 inh 2%, AmpC inh no detg 1µM* and AMA1 RON2 block 3%.
Screening CCOC(=O)CSc1ncc(OC)c(=O)[nH]1 returned AmpC inh detg 3%, NS1 inh 10%, AmpC inh no detg inconclusive and AMA1 RON2 block 17%.
Screening CCCCNC(=O)CN1C(=O)c2c(c3ccccc3n2C)C1c1ccc(OC)cc1 (stereo not given) returned AmpC inh detg 17%.
Screening CN(C(=O)c1ccc(NC(=O)Cc2cccc(NC(=O)C3CCN(C(=O)C4CCCC4)CC3)c2)cc1)C1CC1 returned AMA1 RON2 block -18%.
CCSc1nnc(NC(=O)CSc2sc3c(O)cc(=O)[nH]c3c2C#N)s1 was read as AmpC inh detg 3%, NS1 inh 22%, AmpC inh no detg inconclusive and AMA1 RON2 block 7%.
Screening CC1CCCCC1NC(=O)COC(=O)c1c2c(nc3ccccc13)/C(=C/c1ccco1)CC2 (stereo not given) returned AmpC inh detg inconclusive, NS1 inh 24%, AmpC inh no detg 16µM* and AMA1 RON2 block inconclusive.
O=C(O[C@@H]1OC2COC(=O)c3cc(O)c(O)c(O)c3-c3c(cc(O)c(O)c3O)C(=O)O[C@@H]([C@H]1O)[C@@H]2O)c1cc(O)c(O)c(O)c1 was read as AmpC inh detg -3%, NS1 inh 16%, AmpC inh no detg -11% and AMA1 RON2 block 2.5µM*.
O=[N+]([O-])c1cc(Cl)cc(/C=N/NC(=S)Nc2ccc(S(=O)(=O)N3CCOCC3)cc2)c1O was read as AmpC inh detg -13%, NS1 inh -8%, AmpC inh no detg -57% and AMA1 RON2 block 10µM*.
Screening CCOC(=O)C1CCCN(C(=O)c2[nH]c(C(F)(F)F)nc2-c2ccccc2)C1 (stereo not given) returned AMA1 RON2 block 2%.
Screening Cc1ccc(C(=O)CSc2nsc(C)c2C#N)cc1 returned AmpC inh detg 4%, NS1 inh 9%, AmpC inh no detg 0.25µM* and AMA1 RON2 block -1%.
O=c1[nH][nH]c2cc(=O)n(-c3cccc(C(F)(F)F)c3)nc12 was read as AmpC inh detg 2%, AmpC inh no detg 20µM* and AMA1 RON2 block 57%.
COc1ccc(OC)c(CCNC(=O)Cn2sc3nc(C)cc(C)c3c2=O)c1 was read as AmpC inh detg 50µM*, NS1 inh inconclusive and AmpC inh no detg inconclusive.
O=C(O)Cc1sc(Nc2cccc3ccccc23)nc1-c1ccccc1 was read as AmpC inh detg -1%, AmpC inh no detg -39% and AMA1 RON2 block -4%.
CS(=O)(=O)c1ccc(Cl)c(NC(=O)CN2C(=O)C3CCCCC3C2=O)c1 (stereo not given) was read as AmpC inh detg -4%, AmpC inh no detg -10% and AMA1 RON2 block -10%.
For CC(C)c1nnc(NC(=O)CCCCCN2C(=O)C3C4C=CC(C4)C3C2=O)s1 (stereo not given) the results were AmpC inh detg inconclusive, NS1 inh 10%, AmpC inh no detg 16% and AMA1 RON2 block 7%.
For Cc1cccc(C)c1NC(=O)C(c1ccccc1)N1CCC(c2ccccc2)CC1 (stereo not given) the results were AMA1 RON2 block -1%.
For CC(=O)c1c(NC(=O)c2ccccc2)[nH]c(-c2ccccc2)nc1=S the results were AmpC inh detg inconclusive, AmpC inh no detg 22µM* and AMA1 RON2 block 93%.
Screening Cc1ccc(-c2nnc3c(C(F)(F)F)nc4ccccc4n23)cc1 returned AmpC inh detg inconclusive, NS1 inh -2%, AmpC inh no detg 0.14µM* and AMA1 RON2 block -2%.
Screening COc1ccc2nc(SCC(=O)N3CC(=O)Nc4ccccc43)c(C#N)cc2c1 returned AmpC inh detg inconclusive, NS1 inh 5%, AmpC inh no detg -52% and AMA1 RON2 block -3%.
For CCOC(=O)C1=C(c2ccccc2)N=c2s/c(=C\c3ccco3)c(=O)n2C1c1cccs1 (stereo not given) the results were AmpC inh detg 0%, NS1 inh -27%, AmpC inh no detg 13µM* and AMA1 RON2 block inconclusive.
Cc1cc(C)c(OCC(=O)NCCCn2nc(C)cc2C)c(C)c1 was read as AmpC inh detg -2%, AmpC inh no detg 121% and AMA1 RON2 block -2%.
O=C(Cc1cc(=O)[nH][nH]1)N/N=C/c1c(F)cccc1Cl was read as AmpC inh detg 6%, AmpC inh no detg -37% and AMA1 RON2 block 56%.
Screening Clc1ccc(/C=N/N2CCN(Cc3ccccc3Cl)CC2)cc1 returned AmpC inh detg -15%, AmpC inh no detg -19%[11.4 µM] and AMA1 RON2 block 13µM*.
For Cc1ccc(NC(=O)CCCCCC2NC(=O)NC2C)cc1 (stereo not given) the results were AmpC inh detg inconclusive, NS1 inh -2%, AmpC inh no detg 0% and AMA1 RON2 block 0.21µM*.
For N=C1/C(=C\c2ccc(-c3cccc(C(=O)O)c3)o2)C(=O)N=C2SC=C(c3ccccc3)N12 the results were AmpC inh detg 56µM*, NS1 inh 9%, AmpC inh no detg -38% and AMA1 RON2 block 42%.
